# TLR9-MyD88 inh: TLR9-MyD88 interaction inhibition; inhibition, % at 4.98 µM; Q9NR96+Q99836; 340,000 tested, 0.21% active; CHO BLA complementation TLR9-MyD88, CCF4 FRET ratio;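 active means inhibition above the mean over all tested compounds plus 3 SD, cut at about 21% in these data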
# rCAG RNA binder: r(CAG) repeat RNA binding; TO-PRO-1 dye displacement fluorescence; inhibition, % at 3 µM; 370,000 tested, 1.3% active;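 active means inhibition above the plate cutoff, the mean of all test compounds on that plate plus 3 SD, cut at about 35% in these data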;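 further: higher means more dye released from RNA so lower well fluorescence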
# TLR4-MyD88 BLA: inhibitors of human TLR4-MyD88 binding | O00206+Q99836 | HeLa CL3-4 TLR4/MyD88 BLA complementation, FRET ratio | inhibition, % at 8.4 µM | 200,000 tested, 0.18% active | AID 861; in the data active means inhibition above about 25%
# ABHD5 PLIN5 PPI: blocks binding of human ABHD5 to perilipin-5 | Q00G26+Q8WTS1 | Split G. princeps luciferase complementation, luminescence, 4 h | inhibition, % at 4 µM | 360,000 tested, 0.78% active;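 active means inhibition above the mean inhibition across every tested compound plus 3 SD, cut at about 22% in these data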
# PRMT1 FP inh: PRMT1 (human) inhibition, primary screen; recombinant PRMT1, activity-based probe fluorescence polarization; inhibition, % at 2.79 µM; 370,000 tested, 1.3% active; AID 652257;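 active means inhibition above about 21% made by adding two undisclosed values, limit read from the data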
# NOD2-RIPK2 inh: blocks binding of human NOD2 to RIPK2. CHO BLA complementation NOD2-RIPK2, CCF4 ratio. O43353. inhibition, % at 4.98 µM. 360,000 tested, 0.38% active. AID 624267; in the data active means inhibition above about 21%
# PRMT1 confirm: confirmation of human PRMT1 inhibitors; shares compounds with PRMT1 FP inh; recombinant His-PRMT1, activity-based probe fluorescence polarization; inhibition, % at 2.79 µM; 3,300 tested, 42% active; AID 687036;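 active means mean inhibition across replicates above the hit cutoff derived for the earlier primary screen, cut at about 22% in these data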
# Numbers stand for hits; – = inactive; · = no result given. An excerpt weighted towards active compounds, which were near 3.3% of everything screened.
SMILES,TLR9-MyD88 inh,rCAG RNA binder,TLR4-MyD88 BLA,ABHD5 PLIN5 PPI,PRMT1 FP inh,NOD2-RIPK2 inh,PRMT1 confirm
CN1CCCCC(NC(=O)C23CC4CC(CC(C4)C2)C3)C1=O (stereo not given),·,–,·,·,–,·,·
Cc1ccc(C)n1-c1sc2c(c1C(=O)O)CCCC2,–,35.5,–,–,27.0,–,–
COc1ccc(C(=O)C[n+]2ccc3c(c2)nc(Cc2ccccc2)n3C)cc1,·,–,·,·,29,·,–
Cc1ccccc1-n1c(C)cc(/C=C2/C(=N)N3C(c4ccccc4)=CSC3=NC2=O)c1C,–,–,–,–,–,–,·
Cc1ccc(NC(=O)C2CC3CCC2C3)c(C)c1 (stereo not given),·,·,·,·,–,·,·
CC(=O)CCC(=O)OCC(=O)Nc1ccc(SC(F)F)cc1,–,–,–,–,27.4,–,24.2
Cc1cc(C)n(C(C[N+](=O)[O-])c2ccc(Cl)cc2)n1 (stereo not given),–,–,–,–,–,–,·
CCn1c(CN2CCOCC2)nnc1SCC(=O)Nc1cccc(C)c1,–,–,·,–,–,–,·
O=C(NC(=S)Nc1cccc(S(=O)(=O)NC2=NCCC2)c1)c1cc(-c2ccco2)nc2ccccc12,–,–,·,–,32,–,–
CCCCN1CC[C@H](C)Oc2cc(Br)ccc2S1(=O)=O,·,–,·,·,–,·,·
O=C1Nc2ccccc2C(=O)C1(Cl)Cc1ccccc1 (stereo not given),–,–,–,–,93.0,–,87.3
Cn1cnc(S(=O)(=O)N2CCN(c3cccc(Cl)c3)CC2)c1,–,–,·,–,–,–,·
Cc1ccc(NC(=O)CC2SC3=NCCCN3C2=O)c(C)c1 (stereo not given),–,–,–,–,44.5,–,39.7
CCOC(=O)C1=C(C)Nc2ccccc2S1,–,–,·,–,31.3,–,–
COc1ccc(/C=N/n2c(-c3cccs3)n[nH]c2=S)cc1,–,–,–,–,–,–,·
Cc1ccc(-c2cc(C(=O)N3CC(C)CC(C)C3)c3ccccc3n2)o1 (stereo not given),–,–,·,–,64,–,29
Cc1occc1-c1nnc(SCC(=O)NC2CCC(C)CC2)o1 (stereo not given),–,–,·,–,–,–,·
OCCn1c(-c2ccc(F)cc2)csc1=Nc1ccccc1,–,–,–,–,42.0,–,–
CCOc1ccc(N=c2scc(-c3ccc(OC)cc3)n2CCO)cc1,–,–,–,–,25.9,–,–
Nn1c(SCc2cn3cc(Cl)ccc3n2)nnc1-c1ccncc1,–,–,–,–,25.0,–,39.8
Cc1cc2c(nc1C)CCCN2S(=O)(=O)c1c(C)noc1C,·,–,·,·,–,·,·
CC(=O)C1=C(C)NC(SCC(=O)Nc2nccs2)=C(C#N)C1c1ccccc1Cl (stereo not given),–,–,–,–,26,–,–
Cn1c2ccccc2c2ccc3c(c21)C(=O)C=CC3=O,–,–,·,–,–,–,·
NS(=O)(=O)c1cccc2c1c([N+](=O)[O-])cc1nc(O)c(O)nc12,–,–,·,–,26,–,27
CCN1CCN(C(=S)c2ccc([N+](=O)[O-])cc2)CC1,–,–,–,–,34,–,35
SMILES,TLR9-MyD88 inh,rCAG RNA binder,TLR4-MyD88 BLA,ABHD5 PLIN5 PPI,PRMT1 FP inh,NOD2-RIPK2 inh,PRMT1 confirm
CCN(C(=O)c1ccco1)c1nc(CC(=O)Nc2ccc(Cl)cc2)cs1,–,–,–,–,–,–,·
N#Cc1ccc(NC(=O)Cn2c3[n+](c4ccc(C(F)(F)F)cc42)CCCCC3)cc1,–,–,–,–,–,–,·
CCCCCCC(=O)N(O)C1CC(=O)N(c2ccc(Cl)cc2)C1=O (stereo not given),–,–,·,–,51,–,84
Cc1c(-c2n[nH]c(=S)n2-c2ccc(C(F)(F)F)cc2)nnn1-c1ccccc1,–,–,–,–,30.0,–,–
CCCCn1c(N)c(N(CCOC)C(=O)COC(=O)c2ccccc2NCCO)c(=O)[nH]c1=O,–,–,·,–,–,–,·
CCc1ccc2[nH]c(=O)c(CN(CCN(C)C)C(=S)NCc3ccco3)cc2c1,–,–,–,–,33,–,–
CCC(=O)N(C1=C(NC)C(=O)c2ccccc2C1=O)C(C)C,–,–,–,–,–,–,·
CC(=O)Nc1ccc(NC(=O)CSC2=NS(=O)(=O)c3cc(F)ccc3N2)cc1,–,–,·,–,–,–,·
O=C(NN1C(=O)/C(=C/c2cccs2)SC1=S)c1cccnc1,·,–,·,–,27,–,–
O=Cc1ccc(-c2cccc(C(=O)O)c2)o1,–,–,–,–,–,–,·
CCO[C@H]1OC(C(N)=O)=C[C@@H](c2ccccc2)[C@@H]1CCCO,–,–,–,–,73,–,–
C=CCNc1ncnc2c1ncn2[C@H]1CN(C2CCCC2)C[C@@H](CO)O1,·,–,·,–,–,–,·
CC[n+]1c(/C=C(\C)SC)sc2ccccc21,–,–,–,–,34,–,–
Cc1ccc(/C=N/n2c(-c3cccs3)n[nH]c2=S)cc1,–,–,–,–,25,–,–
Cc1ccc(C(=O)Nc2sc(C)c(C)c2C(=O)c2ccccc2)cc1,–,–,–,–,51,–,–
O=C(NCc1ccc(Cl)cc1)c1ccc(Cn2cc(C(F)(F)F)ccc2=O)cc1,–,–,–,–,72,–,64
O=C(COC(=O)c1cc[n+]([O-])cc1)Nc1ccc(SC(F)F)cc1,–,–,·,–,28.2,–,–
CC(C)(C)n1nnnc1C(c1ccncc1)N1CCN(c2ccc(O)cc2)CC1 (stereo not given),–,–,–,–,27.1,–,–
Cc1cc[n+](-c2[nH]c(=O)sc2/C=N/NC([S-])=Nc2ccccc2)cc1C,–,–,–,–,56.0,–,25.5
CCN1C/C(=C\c2cccc([N+](=O)[O-])c2)C(=O)/C(=C/c2cccc([N+](=O)[O-])c2)C1,–,–,–,–,–,–,·
Cc1ccc(-c2cc(C(=O)Nc3cccc(S(=O)(=O)N(C)C)c3)c3ccccc3n2)o1,–,–,·,–,50,–,56
COc1ccc(NC(=O)CSc2nnc(N)s2)c([N+](=O)[O-])c1,–,–,–,–,–,–,·
COc1ccc(NC(=O)Cc2ccc(Cl)c(Cl)c2)cn1,–,–,–,–,–,–,·
Cc1ccc(Sc2ccc(NC(=O)CCN3C(=O)NC4(CCCC4)C3=O)cc2)c(C)c1,–,–,·,–,–,–,·
CCOc1ccc2nc(SC3CC(=O)N(c4cccc(OC)c4)C3=O)sc2c1 (stereo not given),–,–,–,–,38,–,26
O=C1/C(=C/c2cccnc2)Sc2ccccc21,–,–,–,–,46,–,–
CCN(CC)Cc1cc(O)c(CN(CC)CC)cc1O,–,–,–,–,30.3,–,76.4
COc1cc(Br)c(/C=C/c2ccc3cccc(O)c3n2)cc1OC,–,–,·,–,–,–,·
CCOC(=O)c1c(NC(=O)C2CCCO2)sc(C)c1C (stereo not given),–,–,–,–,–,–,·
CCOC(=O)c1c(NC(=O)CSc2nnc(N)s2)sc(C)c1-c1ccc(C)cc1,–,–,–,–,–,–,·

# Assay outcomes from PubChem BioAssay.
